Source: PMC12136788
Positions count from the first letter of the chain named. The full ranking holds about 5,800 sequences; the median of “enrichment r” is about 0.54, and the highest 2% start at about 16. This is one part of a sample in which the highest values are shown more often than they occur.

B1: chr5:97028609:97028710:+|3pUTR|ENSG00000113441|msi1|total|mutant (ssRNA)
RNA: GGGAGUUCUACAGUCCGACGAUCUUGCAAAAGCCAAGGUAAAGCCAGGAUCGCUGCCAAGUUGUUUGCACUCUUUGGAGUUCCCGUCCGCUCAGGGCCUGACUGUAUUUUUCAUCCAUCUUUUCUGAAGUGUCUUUGGGCAGUCAACAGAGGAUUGAGCAUCA
B2: chr15:34983303:34983404:-|CDS|ENSG00000198146|msi1|FALSE|unique (ssRNA)
RNA: GGGAGUUCUACAGUCCGACGAUCGCUGAAAACAAUUUAAAAAUGCUAAAGAUUCAACAGUGUGUGGUAGCCAACAAACUACCUAGAAACAGGCCAUAUGUUUGCAAUAUUUGUUUUAAGCACUUUGAAACACCAUCAAAAUUACAACAGAGGAUUGAGCAUCA
B3: ENSG00000160710:stop:overlap|stop_codon|ENSG00000160710|stop_codon|NA|stop_codon (ssRNA)
RNA: GGGAGUUCUACAGUCCGACGAUCGCUAUGGGAACUGGAUUAGCAAACCCCAGGAGGAAAAGAACUUUUAUCUCUGCCCAGUAUAGUAUGCUCCAGUGACAGAUGGAUUAGGGUGUGUCAUACUAGGGUGUGAGAGAGGUAGGUCAACAGAGGAUUGAGCAUCA
B4: chr5:128187618:128187661:+|3pUTR|ENSG00000064651|msi1_unk|FALSE|overlapping (ssRNA)
RNA: GGGAGUUCUACAGUCCGACGAUCUCCUUUAUAAGUCAUUAAAAUAAUGUUUCAUCAAAUGGUUAAAUGGACCACUGGUUUCUUAGAGAAAUGUUUUUAGGCUUAAUUCAUUCAAUUGUCAAGUACACUUAGUCUUAAUACACUCAACAGAGGAUUGAGCAUCA
B5: ENSG00000198589:be:win_9151|3pUTR|ENSG00000198589|bound_else_gene|NA|bound_elsewhere_windowed (ssRNA)
RNA: GGGAGUUCUACAGUCCGACGAUCAUUGUGUGGUUAGCACAAGGAAUCUAAUUUAUAGCAAGUGUGAAAUAGUUACCAUUUUUUCCUGAUCUGUCAUCUUCAUAGCACAACAAAACGAAAUGAUGGAAAUGCUCUUGAGCUCACCAACAGAGGAUUGAGCAUCA
B6: chr10:52765379:52768136:-|three_prime_utr|ENSG00000165471|control|control|control (ssRNA)
RNA: GGGAGUUCUACAGUCCGACGAUCUUGUUCCUUUUGUGGGCAAUCACUAAAAAUGAUCACUAACAGCACCAACAAAGCAAUAAUAGUAGUAGUAGUAGUUAGCAGCAGCAGUAGUAGUCAUGCUAAUUAUAUAAUAUUUUUAAUCAACAGAGGAUUGAGCAUCA
B7: chr12:89590234:89590335:-|3pUTR|ENSG00000070961|msi1|FALSE|bound_elsewhere (ssRNA)
RNA: GGGAGUUCUACAGUCCGACGAUCUUUGCCUACAAUUUACCUUGUUAAAUAUUGUAGAUAAAUUGCUAAUACUAAUAGCCAAAUAGAUAACACUAAUGCUUUGUUUAAAAAAACGAAAAAAACAAAACAAAACAAAAAAACAUGCAACAGAGGAUUGAGCAUCA
B8: ENSG00000198589:be:win_9201|3pUTR|ENSG00000198589|bound_else_gene|NA|bound_elsewhere_windowed (ssRNA)
RNA: GGGAGUUCUACAGUCCGACGAUCACCAUUUUUUCCUGAUCUGUCAUCUUCAUAGCACAACAAAACGAAAUGAUGGAAAUGCUCUUGAGCUCACAACAUUUGUUUUUCUUUUAAAGUAAAUGCAAGUACCAAAGCUCACUACUGCAACAGAGGAUUGAGCAUCA
B9: chr6:149410404:149410522:+|3pUTR|ENSG00000055208|unk|total|mutant (ssRNA)
RNA: GGGAGUUCUACAGUCCGACGAUCUUAUAUUUCUAUAUGUACCGUGUAACCGCCUUUUGUUAACUAAUUUUCUUUUUUCCUUUCCGUAAUUAAGCACGAUCAUGUCCCUUUUUAAGCCUUACCUGAGAGGAACAAUGCCUUAAACAACAGAGGAUUGAGCAUCA
B10: chr2:15946816:15946917:+|3pUTR|ENSG00000134323|unk|FALSE|unique (ssRNA)
RNA: GGGAGUUCUACAGUCCGACGAUCUAUAUGCCUUUUUCCUAGCCUGUUUCUUCCUGUUAAUGUAUUUGUUCAUGUUUGGUGCAUAGAACUGGGUAAAUGCAAAGUUCUGUGUUUAAUUUCUUCAAAAUGUAUAUAUUUAGUGCUCAACAGAGGAUUGAGCAUCA
B11: chr3:112140897:112141281:-|three_prime_utr|ENSG00000172139|control|control|control (ssRNA)
RNA: GGGAGUUCUACAGUCCGACGAUCACUUUUUGCAAAAUUUCCUUGAUUUAAAAUAUUUGUUAUUUUAAAUAUACAAAACAUUUUAGAAAAUCUUAGAGUAAAUUUUAGUCUUAAAGCCAGAAAAUAAGUUUAUAGCCAUCUAGACAACAGAGGAUUGAGCAUCA
B12: chr6:149410404:149410522:+|3pUTR|ENSG00000055208|unk|FALSE|bound_elsewhere (ssRNA)
RNA: B9 RNA with C41U, C42A, C49U, C50A, C83U, C84A
B13: ENSG00000198589:be:win_9101|3pUTR|ENSG00000198589|bound_else_gene|NA|bound_elsewhere_windowed (ssRNA)
RNA: GGGAGUUCUACAGUCCGACGAUCUUCAAGCAUGUUUUAGACCUAGAAAAGUAUGGUUUGGGGGAGGCUAUUUUAUUGUGUGGUUAGCACAAGGAAUCUAAUUUAUAGCAAGUGUGAAAUAGUUACCAUUUUUUCCUGAUCUGUCAACAGAGGAUUGAGCAUCA
B14: chr11:118750849:118750950:-|3pUTR|ENSG00000110367|msi1|total|mutant (ssRNA)
RNA: GGGAGUUCUACAGUCCGACGAUCAUUCCCGAAAGUACUUUGGCCUCGUGCUGCCGAGAGCAGAUUUCUAUGGUACCCUGUGUCCGUAAAGGGGCCCAGAAAUCUGGGAUGUACUGUUUGCUGCCACACUGUCUCAUCCCGUACCAACAGAGGAUUGAGCAUCA
B15: chr10:32033860:32033975:-|CDS|ENSG00000170759|unk|FALSE|unique (ssRNA)
RNA: GGGAGUUCUACAGUCCGACGAUCCACAGUGGAUAAAGAUAUUACUCUUACCAAUGAUAAACCAGCAACCGCAAUUGGAGUUAUAGGAAAUUUUACUGAUGCUGAAAGAAGAAAGUGUGAAGAAGAAAUUGCUAAAUUAUACAACAACAGAGGAUUGAGCAUCA
B16: chr2:205797254:205797461:+|3pUTR|ENSG00000118257|msi1|FALSE|unique (ssRNA)
RNA: GGGAGUUCUACAGUCCGACGAUCUCACCCUCCCAUGAUGCGCAGUGUUCAGAAAGCUGGUAAGUCCUAGGGAUUUCCAGAAGUAGCCUGCAGAAGAAGGUAAGUUUGAAAGCCACUCCAGGGGUCCUGAUGCUGUCAUGCUCACAACAGAGGAUUGAGCAUCA
B17: ENSG00000107863:be:win_2651|CDS|ENSG00000107863|bound_else_gene|NA|bound_elsewhere_windowed (ssRNA)
RNA: GGGAGUUCUACAGUCCGACGAUCAGGGUCUGGAUGAUUACAGAGAAGAUGCAAAAUUGUCCUUUAAGCACGUAUCUAGUCUGAAGGGAAUCAAGAUCGCAGACAGCCAAAAGUCAUCAGAAGACUCUGGGUCCAGAAAAGAUUCAACAGAGGAUUGAGCAUCA
B18: chr10:74136666:74136778:-|CDS|ENSG00000185009|unk|FALSE|unique (ssRNA)
RNA: GGGAGUUCUACAGUCCGACGAUCUUCAGAGGCUGCAAUUAAGGAUAAUGUGGUCAUAGUAUAUGAACUCUUAGAAGAAAUGUUAGACAAUGGAUUUCCACUGGCUACCGAAUCUAACAUUUUGAAAGAAUUGAUUAAACCACCCAACAGAGGAUUGAGCAUCA
B19: chr1:94529602:94529703:-|3pUTR|ENSG00000117525|msi1|total|mutant (ssRNA)
RNA: GGGAGUUCUACAGUCCGACGAUCUGGAAGGAAAUUGGGUGCAUUUCCCGGACUUUUCUAACAUAUGUCUAUAAUACCGUGUUCCGGUUCUUUUUUUUUUCAGGAAUACAUUUGGAAAUUCAAAACAAUUGGCAAACUUUGUAUCAACAGAGGAUUGAGCAUCA
B20: chr3:125228010:125228111:-|3pUTR|ENSG00000163848|msi1|FALSE|unique (ssRNA)
RNA: GGGAGUUCUACAGUCCGACGAUCAGUUCUCUUCAUAUUUCAUAACUACAUUUCAAUAAUUCUAAACUUUCUACAUUGAUUUUUAGAUACUUAUUUUUCAAGCUUGGUUUCUCAGCUGAUCAGAUGAAUUUAUUCAACUUCAAUCAACAGAGGAUUGAGCAUCA
B21: ENSG00000100485:stop:overlap|stop_codon|ENSG00000100485|stop_codon|NA|stop_codon (ssRNA)
RNA: GGGAGUUCUACAGUCCGACGAUCAUAUAUAUACACAUAUAUAUACACACACACACACAUUUUAUGUGUCAGUUUUCAAUAUAUAGUUAACACAAAAGCUCUCAGCUUUUAAUUCAAAUAUAGGGAAUAUUUUUAACUUCACAGCAACAGAGGAUUGAGCAUCA
B22: chr1:93888438:93888539:-|3pUTR|ENSG00000023909|msi1|total|mutant (ssRNA)
RNA: GGGAGUUCUACAGUCCGACGAUCAGAUAUUUUUCCUGUCAUUGAUGAGAUAUAUCAGAGUAACUGGAGCCGCUGGGAUUUACCCGCCGUGUAAAUAAAAUUCACUCUUCAAUACAUGAAUGGAAACUUAAAUUUUUUUUUAUGCAACAGAGGAUUGAGCAUCA
B23: chr11:58422334:58423261:-|CDS|ENSG00000172365|control|control|control (ssRNA)
RNA: GGGAGUUCUACAGUCCGACGAUCACACACUAGUGAGGUGAUUCUGGUUUUUAUGUCAAGCUUUAAUAUCUUUUUUGUUCUUCUAGUUAUCUUUAUCUCCUACUUGUUCAUAUUCAUCACCAUCUUGAAGAUGCAUUCAGCUAACAACAGAGGAUUGAGCAUCA
B24: chr1:93888438:93888539:-|3pUTR|ENSG00000023909|msi1|FALSE|unique (ssRNA)
RNA: B22 RNA with C69U, C70A, C83U, C84A, C86U, C87A
B25: chr12:64147824:64147925:+|3pUTR|ENSG00000196935|unk|FALSE|unique (ssRNA)
RNA: GGGAGUUCUACAGUCCGACGAUCCAUCUCUGUGGUGUCUUUGUUCCUUUCCUUUCAUUCAUCACUACUUUCUCCUUGACAGCUAGCUUGCAUUAAAUAAUGUGAAACUUUUACCUUUAAAAUAUUUUUUUAUCUCACUUUCAUCAACAGAGGAUUGAGCAUCA
B26: chr3:125228010:125228111:-|3pUTR|ENSG00000163848|msi1|total|mutant (ssRNA)
RNA: B20 RNA with U83C, A84C
B27: chr5:43295829:43295944:-|CDS|ENSG00000112972|unk|FALSE|unique (ssRNA)
RNA: GGGAGUUCUACAGUCCGACGAUCAAUAUCCUAGCUUUAUUCUAAAGUCAAACUUUAAAAUUUCAUGGCUUAUAUGAAUUUCAUAGUUUCCUUGGACUUCUCUUUCAGAGGGAAAUGAUAAAGAUUUUACCUUGAAUGAUUUUGCAACAGAGGAUUGAGCAUCA
B28: chr12:49764829:49764866:+|3pUTR|ENSG00000139644|msi1_unk|FALSE|overlapping (ssRNA)
RNA: GGGAGUUCUACAGUCCGACGAUCACUUUUAAAGAAAAUACCUAACAGAUUUUUAAUAUAGUUAUCUCUACCACUUUCUUUUCUAGUUUCUUGAUUUUCAGCUCAGGCUGCAUUCUAACUCAUACUGUGAAGACAAAGGUGUUUCAACAGAGGAUUGAGCAUCA

Target: MSI1 full-length (mouse, UniProt Q61474 1-362)
Experiment: nsRBNS (natural sequence RNA bind-n-seq); RBNS binding buffer (assumed for nsRBNS): 25 mM Tris pH 7.5, 150 mM KCl, 3 mM MgCl2, 0.01% Triton X-100, 500 ug/ml BSA, 20 U/ml SUPERase-In, 4 C; UNK is unkempt and MSI1 is Musashi-1; names of the RNAs are library labels; protein concentration not given here; high values mean tight binding

Sequence of MSI1 full-length (Q61474 whole entry): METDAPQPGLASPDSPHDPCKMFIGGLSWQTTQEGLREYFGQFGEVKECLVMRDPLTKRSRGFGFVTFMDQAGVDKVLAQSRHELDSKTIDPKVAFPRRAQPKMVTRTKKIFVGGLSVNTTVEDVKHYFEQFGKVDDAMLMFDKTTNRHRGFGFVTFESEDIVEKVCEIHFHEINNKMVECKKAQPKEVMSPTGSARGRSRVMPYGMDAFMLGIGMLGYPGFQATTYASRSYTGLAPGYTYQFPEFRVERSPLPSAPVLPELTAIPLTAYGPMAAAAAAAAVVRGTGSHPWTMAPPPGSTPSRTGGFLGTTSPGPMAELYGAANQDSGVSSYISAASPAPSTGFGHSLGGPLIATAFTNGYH

Binder | binding signal [enrichment R]
B1 | 0.321
B2 | 0.421
B3 | 1.25
B4 | 15.5
B5 | 33.5
B6 | 83.7
B7 | 1.67
B8 | 0.392
B9 | 11.2
B10 | 6.12
B11 | 14.9
B12 | 30.1
B13 | 7.83
B14 | 0.539
B15 | 1.59
B16 | 0.607
B17 | 0.365
B18 | 0.651
B19 | 0.407
B20 | 5.53
B21 | 2.06
B22 | 0.484
B23 | 23.6
B24 | 28.4
B25 | 7.22
B26 | 18.6
B27 | 0.654
B28 | 3.05
